This note sets out measurements from PubChem BioAssay.

The nature of assay [1]: small molecules captured by biotinylated probe aFSTL3 – biochemical, small-molecule microarray, fluorescence 635/667, stem cell growth factor project, primary screen (AID 1064).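 Note: measures binding of the biotinylated anti-FSTL3 antibody to printed compounds.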 Particulars: higher = more signal.
The nature of assay [2]: binders from COS7 lysate, DM2A8 probe, primary screen, torsin A project, cell lysate, small-molecule microarray, fluorescence 635/667 (AID 1065). Particulars: higher = more signal, COS7 lysate expressing mutant human TOR1A.
Assay [3] can be described thus: small molecules captured by biotinylated probe aFGF2 – biochemical, small-molecule microarray, fluorescence 635/667, stem cell growth factor project, primary screen (AID 1067).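 Note: measures binding of biotinylated aFGF2 protein to printed compounds on slides; z-score merges feature fluorescence and signal-to-noise across triplicate slides.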 Particulars: higher = more signal.
The nature of assay [4]: small molecules captured by biotinylated probe aFGF10 – biochemical, small-molecule microarray, fluorescence 635/667, stem cell growth factor project, primary screen (AID 1071).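 Note: score merges 667 nm spot intensity and signal to noise from triplicate slides.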 Particulars: higher = more signal.
The target in assay [5] is Neurogenic locus notch homolog protein 2 (Homo sapiens) (UniProt Q04721). Put plainly: small molecules binding Notch2 protein – biochemical, small-molecule microarray, 635 nm fluorescence, stem cell growth factors, primary screen (AID 1073). Particulars: higher = more signal.
Chain of Neurogenic locus notch homolog protein 2 (Homo sapiens) (Q04721 whole entry, looked up, canonical isoform): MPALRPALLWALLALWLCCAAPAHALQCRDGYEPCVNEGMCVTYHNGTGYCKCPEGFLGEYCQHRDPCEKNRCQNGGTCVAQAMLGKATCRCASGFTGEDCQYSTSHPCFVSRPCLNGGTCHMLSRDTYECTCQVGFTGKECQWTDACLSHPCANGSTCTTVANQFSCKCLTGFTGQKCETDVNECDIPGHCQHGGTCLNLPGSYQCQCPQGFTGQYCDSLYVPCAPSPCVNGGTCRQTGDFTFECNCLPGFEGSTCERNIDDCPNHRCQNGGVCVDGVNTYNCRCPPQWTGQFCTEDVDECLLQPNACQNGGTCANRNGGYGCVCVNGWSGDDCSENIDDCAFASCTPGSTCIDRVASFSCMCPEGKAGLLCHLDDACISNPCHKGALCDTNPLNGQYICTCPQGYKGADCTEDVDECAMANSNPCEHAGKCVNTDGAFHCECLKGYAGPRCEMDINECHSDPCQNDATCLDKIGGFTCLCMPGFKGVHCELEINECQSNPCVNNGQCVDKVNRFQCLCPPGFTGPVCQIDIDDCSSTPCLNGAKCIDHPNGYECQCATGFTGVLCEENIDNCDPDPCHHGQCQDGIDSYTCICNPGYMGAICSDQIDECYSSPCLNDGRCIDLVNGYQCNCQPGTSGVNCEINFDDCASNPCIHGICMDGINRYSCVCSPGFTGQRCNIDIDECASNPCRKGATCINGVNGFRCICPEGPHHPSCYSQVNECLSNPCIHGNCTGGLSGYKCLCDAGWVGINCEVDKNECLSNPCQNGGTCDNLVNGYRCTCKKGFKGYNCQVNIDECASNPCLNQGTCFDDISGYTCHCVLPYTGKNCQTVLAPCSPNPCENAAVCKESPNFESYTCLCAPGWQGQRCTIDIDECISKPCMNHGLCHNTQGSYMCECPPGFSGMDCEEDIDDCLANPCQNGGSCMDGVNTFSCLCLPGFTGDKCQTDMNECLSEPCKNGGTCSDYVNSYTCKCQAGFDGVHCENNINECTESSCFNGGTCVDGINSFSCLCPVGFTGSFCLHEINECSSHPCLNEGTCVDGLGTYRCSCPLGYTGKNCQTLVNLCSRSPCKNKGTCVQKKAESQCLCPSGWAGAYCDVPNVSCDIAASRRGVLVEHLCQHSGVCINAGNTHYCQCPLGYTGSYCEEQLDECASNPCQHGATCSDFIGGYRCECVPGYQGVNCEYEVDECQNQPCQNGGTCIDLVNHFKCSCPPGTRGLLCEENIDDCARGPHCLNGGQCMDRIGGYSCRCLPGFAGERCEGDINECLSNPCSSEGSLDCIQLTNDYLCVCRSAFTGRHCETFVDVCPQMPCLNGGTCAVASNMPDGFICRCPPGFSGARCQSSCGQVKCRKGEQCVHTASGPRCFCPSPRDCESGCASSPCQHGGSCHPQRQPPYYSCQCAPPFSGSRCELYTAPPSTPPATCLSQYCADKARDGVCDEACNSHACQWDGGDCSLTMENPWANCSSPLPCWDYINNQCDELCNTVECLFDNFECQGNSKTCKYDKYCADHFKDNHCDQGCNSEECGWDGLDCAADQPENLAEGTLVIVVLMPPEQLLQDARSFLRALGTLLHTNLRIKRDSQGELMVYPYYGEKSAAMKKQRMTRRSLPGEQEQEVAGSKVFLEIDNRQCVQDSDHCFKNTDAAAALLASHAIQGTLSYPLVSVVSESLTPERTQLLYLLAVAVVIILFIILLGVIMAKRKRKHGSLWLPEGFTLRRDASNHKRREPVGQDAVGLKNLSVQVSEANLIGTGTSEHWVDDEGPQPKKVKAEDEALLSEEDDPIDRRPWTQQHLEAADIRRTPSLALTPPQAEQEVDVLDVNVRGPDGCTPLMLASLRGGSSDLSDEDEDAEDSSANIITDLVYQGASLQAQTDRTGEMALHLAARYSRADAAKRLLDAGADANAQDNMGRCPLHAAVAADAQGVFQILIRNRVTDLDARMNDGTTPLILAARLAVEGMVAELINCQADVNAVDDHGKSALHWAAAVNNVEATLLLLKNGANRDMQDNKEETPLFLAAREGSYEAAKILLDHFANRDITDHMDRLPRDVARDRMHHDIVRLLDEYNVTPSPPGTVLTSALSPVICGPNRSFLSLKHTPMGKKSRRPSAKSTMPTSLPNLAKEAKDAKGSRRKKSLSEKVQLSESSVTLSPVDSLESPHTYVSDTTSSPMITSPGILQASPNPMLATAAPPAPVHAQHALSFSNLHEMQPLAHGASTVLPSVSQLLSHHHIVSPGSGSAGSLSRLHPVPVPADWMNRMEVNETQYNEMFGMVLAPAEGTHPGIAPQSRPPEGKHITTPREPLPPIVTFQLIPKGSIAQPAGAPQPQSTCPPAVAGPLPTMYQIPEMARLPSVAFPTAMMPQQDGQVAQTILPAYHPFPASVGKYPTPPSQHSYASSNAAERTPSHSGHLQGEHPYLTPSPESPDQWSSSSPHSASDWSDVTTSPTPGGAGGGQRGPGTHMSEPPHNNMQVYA
In assay [6] the target is Pro-neuregulin-1, membrane-bound isoform (Homo sapiens) (UniProt Q02297). Put plainly: small molecules binding neuregulin-1 protein – biochemical, small-molecule microarray, fluorescence 635/667, psychiatric disease protein project, primary screen (AID 1075).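 Note: score combines 667 nm spot fluorescence with signal to noise.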 Particulars: NRG1 binding, 635 nm fluorescence, higher = more signal.
Chain of Pro-neuregulin-1, membrane-bound isoform (Homo sapiens) (Q02297 whole entry, looked up, the tested form may be a part, canonical isoform): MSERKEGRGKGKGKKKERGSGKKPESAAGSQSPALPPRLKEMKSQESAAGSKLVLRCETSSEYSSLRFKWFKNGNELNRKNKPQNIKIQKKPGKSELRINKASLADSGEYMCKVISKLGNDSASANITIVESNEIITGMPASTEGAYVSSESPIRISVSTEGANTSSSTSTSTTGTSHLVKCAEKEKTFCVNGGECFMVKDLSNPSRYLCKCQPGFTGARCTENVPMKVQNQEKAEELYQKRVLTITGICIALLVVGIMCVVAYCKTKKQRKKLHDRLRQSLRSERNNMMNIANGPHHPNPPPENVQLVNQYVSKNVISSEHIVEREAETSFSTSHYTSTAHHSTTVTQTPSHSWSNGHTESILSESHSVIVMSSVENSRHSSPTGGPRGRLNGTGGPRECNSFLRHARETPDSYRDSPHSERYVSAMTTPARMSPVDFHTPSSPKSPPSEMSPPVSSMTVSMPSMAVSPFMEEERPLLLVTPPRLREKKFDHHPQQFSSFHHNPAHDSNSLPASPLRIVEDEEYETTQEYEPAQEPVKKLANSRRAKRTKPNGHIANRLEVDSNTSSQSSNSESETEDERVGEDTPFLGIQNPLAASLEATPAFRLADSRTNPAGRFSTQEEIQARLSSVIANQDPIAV
In assay [7] the test system is Neuregulin-1 EGF-like domain. As to the kind of experiment: small molecules binding NRG1 EGF domain – biochemical, small-molecule microarray, 635 nm fluorescence, primary screen (AID 1081).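 Note: binding of the protein to compounds printed on small-molecule microarray slides.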 Particulars: higher = more signal.
Assay [8] is described as follows: FRG1 expression reporter modulators in myotubes – cell-based, C2C12 myotubes, firefly/Renilla luciferase, luminescence, FRG1 inhibition for FSHD, primary screen (AID 1084). Particulars: FRG1 promoter luciferase, higher = more signal, called active from +8 up or from −8 down.
Assay [9] in a line: small molecules captured by biotinylated probe aFST – biochemical, small-molecule microarray, fluorescence 635/667, stem cell growth factor project, primary screen (AID 1086).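 Note: score merges 667 nm fluorescence with signal-to-noise of each printed compound spot.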 Particulars: higher = more signal.
Assay [10] is described as follows: binders of probe aHhip on microarray, primary screen, stem cell growth factor project, biochemical, small-molecule microarray, fluorescence 635/667 (AID 1087).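 Note: score merges spot fluorescence at 667nm with spot signal to noise ratio.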 Particulars: higher = more signal.
Assay [11] concerns PRMT1 (protein arginine N-methyltransferase 1). Put plainly: small molecules binding arginine methyltransferase PRMT1 – biochemical, small-molecule microarray, 635 nm fluorescence, primary screen (AID 1088).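 Note: binding of Prmt1 protein to compounds spotted on small-molecule microarray slides.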 Particulars: higher = more signal.
Assay [12] in a line: growth effects on S. cerevisiae YJM789 – YJM789 clinical isolate, OD600, 24 h, basal, primary screen (AID 1089).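 Note: growth of clinical yeast isolate S. cerevisiae YJM 789 seeded 1000 cells per well; test concentration not given here.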 Particulars: higher = more signal, called active from +8 up or from −8 down.
The nature of assay [13]: S. pombe growth modifiers, basal conditions – strain 972, OD600, 24 h, no modulator, primary screen (AID 1090).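 Note: basal condition with compound alone and no growth modifier present; test concentration not given here.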 Particulars: S. pombe 972 growth, higher = more signal, called active from +8 up or from −8 down.
Assay [14] can be described thus: budding yeast growth modifiers under rapamycin – strain BY4716, OD600, 96 h, primary screen (AID 1091). Note: test concentration not given here. Particulars: S. cerevisiae BY4716 + rapamycin, higher = more signal, called active from +8 up or from −8 down.
Assay [15] deals with Torsin-1A-interacting protein 2 (Homo sapiens) (UniProt Q8NFQ8). As to the kind of experiment: small molecules binding lysate-expressed LULL1 – cell lysate, human LULL1 lysate, 635/667 nm fluorescence, primary screen (AID 1092).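 Note: probe is lysate of COS7 cells overexpressing human LULL1; score merges per-feature 667 nm fluorescence with signal-to-noise.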 Particulars: small-molecule microarray, hLULL1 lysate binding, 635 nm fluorescence; higher = more signal.
Chain of Torsin-1A-interacting protein 2 (Homo sapiens) (Q8NFQ8 whole entry, looked up): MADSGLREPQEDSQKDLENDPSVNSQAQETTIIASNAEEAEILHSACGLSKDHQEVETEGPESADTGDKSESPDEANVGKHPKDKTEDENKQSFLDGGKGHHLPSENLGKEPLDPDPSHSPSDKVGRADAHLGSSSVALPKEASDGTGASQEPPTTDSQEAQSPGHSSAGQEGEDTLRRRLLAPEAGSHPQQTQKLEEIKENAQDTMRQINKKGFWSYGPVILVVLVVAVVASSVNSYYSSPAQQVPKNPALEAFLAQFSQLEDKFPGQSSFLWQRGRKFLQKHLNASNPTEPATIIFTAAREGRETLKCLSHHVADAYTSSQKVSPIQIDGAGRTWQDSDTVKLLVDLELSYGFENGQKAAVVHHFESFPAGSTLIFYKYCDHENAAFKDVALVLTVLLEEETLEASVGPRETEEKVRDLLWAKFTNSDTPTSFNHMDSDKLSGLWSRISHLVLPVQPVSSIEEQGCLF
A short description of assay [16]: optical density change of DRC41 E. coli – strain DRC41, OD650, 24 h, E. coli filamentation project, primary screen (AID 1093).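 Note: MC1000 strain lacking acrAB efflux and sulA so SOS filamentation is blocked; test concentration not given here.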 Particulars: E. coli DRC41 growth, higher = more signal, called active from +8 up or from −8 down.
The nature of assay [17]: probe aLefty2 binding to arrayed compounds – biochemical, biotinylated probe, 635/667 nm fluorescence, primary screen (AID 1094).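 Note: score merges spot fluorescence near 667 nm with spot signal-to-noise ratio.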 Particulars: small-molecule microarray, higher = more signal.
The test system of assay [18] is Noggin (protein binding on small-molecule microarray). As to the kind of experiment: small molecules binding Noggin protein – biochemical, 635/667 nm fluorescence, primary screen (AID 1095).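 Note: score merges 667 nm feature fluorescence with signal to noise over triplicate slides.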 Particulars: 635 nm fluorescence, higher = more signal.
The target in assay [19] is Neurogenic locus notch homolog protein 3 (Homo sapiens) (UniProt Q9UM47). Put plainly: small molecules binding NOTCH3 protein – biochemical, 635/667 nm fluorescence, primary screen (AID 1096). Particulars: small-molecule microarray, 635 nm fluorescence, higher = more signal.
Assay [20] in a line: probe aEGFR binding to arrayed compounds – biochemical, biotinylated probe, 635/667 nm fluorescence, primary screen (AID 1097).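 Note: probe is a biotinylated anti-EGFR antibody binding compounds printed on slides; score combines fluorescence near 667 nm and signal to noise of each spot.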 Particulars: small-molecule microarray, higher = more signal.

The structures appear in SMILES notation. Activity calls are given as the source filed them.

As for `COC(=O)C1(C)C=C2C(=C(c3ccccc3)C(=O)C2C)CN1` (stereo not given), the composite z-score in [1] was 0.84; in assay [2] it was 0.0679; in assay [3], -0.0535; in assay [4], -0.18; in assay [5], -0.167; in assay [6], 1.96. For the same compound, the composite z-score is 0.691 in [7]; 0.313 in assay [9]; 0.23 in [10]; -0.722 in assay [11]; 0.517 in [15]; 0.498 in assay [17]. Besides, the values for the composite z-score in assay [18], in [19] and in assay [20] were -1.44, -0.904 and 0.0003, respectively. The z-score in assay [8] was 2.35 (inactive); in assay [12], -0.269 (inactive); in assay [13] it was 0.14 (inactive); in [14] it was 0.654 (inactive); in assay [16], -0.269 (inactive).

As for `CCN1C(=O)[C@H]2[C@H]3[C@H](O)[C@H](O)CC(=NOC(C)CN4CCCCc5nc(C)c(C)cc54)[C@@H]3CC[C@H]2C1=O` (stereo not given in full), the composite z-score is -0.698 in assay [1]; 0.532 in [2]; -0.138 in assay [3]; 0.223 in [4]; 0.462 in assay [5]; -0.531 in [6]. The composite z-score in assay [7] is -0.274; in [9], 0.253; in assay [10], 0.119; in assay [11] it was 0.708; in [15], -0.414; in assay [17], -0.0977. In addition, the composite z-score in assay [18] is 0.732; in assay [19], 0.398; in [20], 0.126. In addition, the z-score is 0.682 (inactive) in assay [8]; 0.12 (inactive) in [12]; 0.634 (inactive) in [13]; 0.403 (inactive) in assay [14]; 1.03 (inactive) in assay [16].

As for `CC(C)(C)N1C(=O)[C@H]2[C@H]3[C@H](O)[C@H](O)CC(=NOCc4ccccc4)[C@@H]3CC[C@H]2C1=O`, the composite z-score in [1] was -0.0757; in assay [2], 0.581; in assay [3], -0.0963; in assay [4], 0.805; in assay [5] it was 1.49; in assay [6], 0.583. The composite z-score in [7] was 1.13; in assay [9], 0.503; in [10], -0.15; in [11], 0.966; in assay [15], 1.16; in assay [17] it was -0.0574. Besides, the composite z-score in assay [18] came out at 0.524; in [19], 0.63; in assay [20] it was 0.328. For the same compound, the z-score in assay [8] was -1.4 (inactive); in assay [12], -1.86 (inactive); in assay [13], -0.752 (inactive); in assay [14], -0.715 (inactive); in [16], -0.207 (inactive).

`C[C@@H](c1ccccc1)N1C(=O)[C@H]2[C@H]3[C@H](O)[C@H](O)CC(=NNC(=O)OCc4ccccc4)[C@H]3CC[C@H]2C1=O`: the composite z-score in assay [1] is 0.512; in assay [2] it was 0.16; in [3] it was -0.129; in [4], 0.201; in assay [5] it was 0.382; in assay [6], -0.207. For the same compound, the composite z-score in assay [7] is -0.451; in [9] it was 0.366; in assay [10], -0.236; in assay [11], -0.26; in [15] it was 0.71; in [17] it was 0.2. Besides, the composite z-score is 0.124 in [18], -0.246 in assay [19] and 0.229 in assay [20]. The z-score is 0.0168 (inactive) in assay [8]; 0.547 (inactive) in assay [12]; 0.408 (inactive) in assay [13]; 0.698 (inactive) in assay [14]; 0.687 (inactive) in [16].

Turning to `COCCOC(=O)N1C(=O)[C@@]2(c3cc(C#CC4(O)CCCCCC4)ccc31)[C@H](c1ccc(OCCO)cc1)N1[C@H](c3ccccc3)[C@H](c3ccccc3)OC(=O)[C@H]1[C@@H]2C(=O)NC[C@H](O)c1ccccc1`, the composite z-score in [1] was -0.0536; in assay [2], 1.11; in assay [3], -0.0444; in [4], 0.66; in [5], 0.837; in [6] it was 1.55. In addition, the composite z-score in [7] is 1.13; in assay [9], 0.29; in [10] it was -0.0994; in [11], 1.55; in assay [15], 2.87; in assay [17], -0.0212. The composite z-score was 0.816 in [18], 1.03 in assay [19] and -0.0555 in assay [20]. For the same compound, the z-score in [8] is -0.294 (inactive); in [12], 2.19 (inactive); in [13], 0.874 (inactive); in [14], 6.86 (inactive); in [16] it was 1.6 (inactive).
